# From PubChem BioAssay (NCATS)
# Results filed as inconclusive are left out. The source made the active and inactive calls. Calls follow the shape of the dose curve; as a rule, active = well fitted cell-killing curve with a large enough effect; inconclusive = small, poorly fitted or top-dose-only effect; inactive = no such curve, though single readings can be large or run the other way.
# Assay: qHTS of pediatric cancer cell lines to identify multiple opportunities for drug repurposing: Primary screen for SK-N-MC cells (AID 1347093)
# Details: SK-N-MC viability, CellTiter-Glo luminescence, 48 h; series mostly up to 46 µM
# From the text: Drug repurposing or repositioning has been offered as a strategy for drug development in oncology programs. This approach has special potential for childhood cancers and other rare or orphan diseases, where the expected return on new drug development has been a disincentive to pharmaceuticals.
# In this project we exploit the poly-pharmacology of drugs to discover new indications via phenotypic screening of a panel of 19 well-characterized cell lines derived from solid tumors seen in children and adolescents. The goal is to identify approved drugs with previously unrecognized anticancer properties that has the potential to reveal new mechanisms and biological processes involved in carcinogenesis or drug resistance. We employed a titration-based paradigm (quantitative high-throughput screening or qHTS), where all compounds were tested at multiple concentrations for their effect on cell viability. Concentration-response curves (CRCs) were derived directly from the primary screen, and both potency and efficacy values were used to identify compounds with robust bioactivity profiles. We screened the NIH Chemical Genomics Center (NCGC) Pharmaceutical Collection (NPC) and Mechanism Interrogation Plate (MIPE) small molecule collections of approved and investigational compounds against these cell lines; and measured metabolically active cells after 48 hours of compound treatment as a proxy for cell viability.
# Assay Submitter: Nathalia J. Martinez, National Center for Advancing Translational Sciences, National Institutes of Health, Rockville, MD, USA; email: natalia.martinez@nih.gov
# [1] Shen, M et al. Quantitative high-throughput phenotypic screening of pediatric cancer cell lines identifies multiple opportunities for drug repurposing. Oncotarget 2017 Dec 19;9(4):4758-4772. PMID 29435139.
# The cells were obtained from University of North Carolina (UNC), Pediatric Preclinical Testing Program (PPT), and Coriell Institute (CI).
# qHTS cell viability assay:
# Cells were assayed in growth media at a density of 500-1,000 cells/well. Five microliters of cells were dispensed into 1,536-well, white, solid-bottom, TC-treated plates (Greiner Bio One) using a multidrop dispenser and incubated at 37 degrees C, 5% CO2, under a humidified atmosphere for 5 hours. Twenty-three nanoliters of compounds and controls (neutral control DMSO or positive control bortezomib at final concentration of 2.3 µM) were subsequently transferred by Kalypsys pintool. For primary screens, the MIPE collection was tested at 11-point dilutions (final concentrations range from 0.78 nM to 46 µM) and the NPC collection at 8-point dilutions (final concentrations range from 0.59nM to 46 µM). Compounds tested in follow-up screens were assayed at 11-point dilutions. Cells were incubated for 48 hours, followed by addition of 3 uL of CellTiter-Glo (Promega). After a 15 min incubation at room temperature, samples were analyzed for luminescence intensity using a ViewLux High-throughput CCD imager equipped with clear filters.
# Potency is read from the fitted curve at half-maximal effect.
row,SMILES,Potency
1,CN1CCN(Cc2ccc(NC(=O)Nc3ccc(Oc4cc(NC(=O)C5CC5)ncn4)cc3)cc2C(F)(F)F)CC1,0.332 µM (active)
2,CNC(=O)c1c(F)cccc1Nc1nc(Nc2cc3c(cc2OC)CCN3C(=O)CN(C)C)nc2[nH]ccc12,0.0148 µM (active)
3,COC(=O)Nc1nc2ccc(C(=O)c3ccc(F)cc3)cc2[nH]1,0.372 µM (active)
4,CC(C)=CCCC(C)=CCCC(C)=CCSc1ccccc1C(=O)O,0.743 µM (active)
5,C=CC(=O)Nc1cc2c(Nc3ccc(F)c(Cl)c3)ncnc2cc1OCCCN1CCOCC1,2.35 µM (active)
6,CN(C1CCc2c(c3ccccc3n2CC(=O)O)C1)S(=O)(=O)c1ccc(F)cc1 (stereo not given),0.935 µM (active)
7,NCC(=O)Nc1ccc(-n2nc(C(F)(F)F)cc2-c2ccc3c(ccc4ccccc43)c2)cc1,0.0372 µM (active)
8,COc1cc2c(cc1-c1c(C)noc1C)ncc1[nH]c(=O)n([C@H](C)c3ccccn3)c12,1.18 µM (active)
9,NC(=O)c1cccc2cn(-c3ccc([C@@H]4CCCNC4)cc3)nc12,8.33 µM (active)
10,Cc1cc(Nc2ncnc3ccc(-c4ccc(CNCCS(C)(=O)=O)o4)cc23)ccc1Oc1ccn2ncnc2c1,4.18 µM (active)
11,COC(=O)Nc1ccc(-c2nc(N3CCOCC3)c3cnn(C4CCN(Cc5cccnc5)CC4)c3n2)cc1,0.0469 µM (active)
12,Cc1coc2c1C(=O)C(=O)c1c-2ccc2c1CCCC2(C)C,8.33 µM (active)
13,Cc1cc(CN2CCN(c3c(Br)cnc4nc(-c5ccc(N6CCN(C)CC6)cc5)[nH]c34)CC2)no1,1.18 µM (active)
14,Clc1ccc2ncc(-c3cccc(NC4CNC4)n3)n2c1,7.43 µM (active)
15,O=C(O)[C@H](Cc1c[nH]c2ccccc12)N1C(=O)c2ccccc2C1=O,48.1 µM (active)
16,O=C(Nc1ncc(-c2cc(C(F)F)nn2-c2c(Cl)cccc2Cl)s1)C1CC1,0.296 µM (active)
17,CCN(CC)CCCCNc1ncc2cc(-c3cc(OC)cc(OC)c3)c(NC(=O)NC(C)(C)C)nc2n1,23.5 µM (active)
18,CCS(=O)(=O)c1cccc(-c2cc(C(=O)NC3CCN(C)CC3)c(C)c3[nH]c4ncc(C)cc4c23)c1,0.187 µM (active)
19,Cc1[nH]c2ccccc2c1CCNCc1ccc(C=CC(=O)NO)cc1,0.148 µM (active)
20,Cc1cc(N2CCOCC2)cc2[nH]c(-c3c(NC[C@@H](O)c4cccc(Cl)c4)cc[nH]c3=O)nc12,0.0118 µM (active)

row,SMILES,Potency
1,Cc1cc(Nc2nc(N[C@@H](C)c3ccc(F)cc3)c(C#N)cc2F)n[nH]1,0.743 µM (active)
2,CCOc1cc2ncc(C#N)c(Nc3ccc(F)c(Cl)c3)c2cc1NC(=O)C=CCN(C)C,0.0469 µM (active)
3,Fc1cc(-c2cccc3ncc(-c4cnn(C5CCNCC5)c4)nc23)cc(F)c1CN1CCOCC1,14.8 µM (active)
4,N#CCNC(=O)c1ccc(-c2ccnc(Nc3ccc(N4CCOCC4)cc3)n2)cc1,4.69 µM (active)
5,NC(=O)c1c(OCc2c(F)cc(Br)cc2F)nsc1NC(=O)NCCCCN1CCCC1,16.6 µM (active)
6,CC1(C)OC2=C(C(=O)c3ccccc3C2=O)[C@H](NCc2ccccc2)[C@H]1O,1.48 µM (active)
7,O=C(c1cncc(Br)c1)N1CCC(N2CCCC2)CC1,inactive
8,CN1CCN(c2ccc3nc(-c4c(N)c5c(F)cccc5[nH]c4=O)[nH]c3c2)CC1,14.8 µM (active)
9,COc1cc2c(NC3CCN(C(C)C)CC3)nc(C3CCCCC3)nc2cc1OCCCN1CCCC1,29.6 µM (active)
10,O=C(O)c1ccc2c(c1)nc(Nc1cccc(Cl)c1)c1ccncc12,0.935 µM (active)
11,CC(C)Nc1cc(C(F)(F)F)cc2nc(NC(=O)c3cccnc3)nn12,16.6 µM (active)
12,O=C(C=Cc1cccc(S(=O)(=O)Nc2ccccc2)c1)NO,1.21 µM (active)
13,CN1CCC(CNc2ccc3ncc(-c4cccc(OC(F)(F)F)c4)n3n2)CC1,4.18 µM (active)
14,COc1cc(C)c(Sc2cnc(NC(=O)c3ccc(CNC(C)C(C)C)cc3)s2)cc1C(=O)N1CCN(C(C)=O)CC1 (stereo not given),2.09 µM (active)
15,Cc1cn2cc(C(=O)N(C)CCO)cc(N[C@@H]3CCOc4cccc(C)c43)c2n1,inactive
16,CNC(=O)c1ccccc1Nc1nc(Nc2ccc(N3CCOCC3)cc2OC)ncc1Cl,0.209 µM (active)
17,COc1ccc(C(=O)CC2(O)C(=O)Nc3c(Cl)ccc(Cl)c32)cc1 (stereo not given),1.18 µM (active)
18,Cc1ccc2nc(NC(=O)CSc3nc4c(c(=O)n3-c3ccccc3)SCC4)sc2c1,26.4 µM (active)
19,CN(C)CCCN=c1c2ccccc2n(C)c2[nH]c(=O)n(C)c(=O)c12,2.96 µM (active)
20,C#Cc1cccc(Nc2ncnc3cc(OC)c(OCCCCCCC(=O)NO)cc23)c1,0.0118 µM (active)
